# About 9,100 (2.8%) of roughly 320,000 compounds were called active. Where a call stands in place of a potency, no number is given. Roughly 3% stayed inconclusive and do not appear here. Calls follow the shape of the dose curve; as a rule, active = well fitted activation curve with a large enough effect; inconclusive = small, poorly fitted or top-dose-only effect; inactive = no such curve, though single readings can be large or run the other way. Only a selection was taken, and actives are over-represented in it overall.
# Assay: qHTS Assay for Rab9 Promoter Activators; also: nearly all actives have a fitted effect of over 60% in size
# Details: Huh7 Rab9 promoter-luciferase reporter, luminescence, 24 h; series mostly up to 9.22 µM
# How it was run: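 Luminescence from Amplite-detected luciferase (10 minutes, ambient) reports Rab9 promoter activation. Before that, stable Rab9-luciferase Huh7 cells (1500/well, reduced-serum OP-MEM I plus 10% FBS) were exposed to compound for 24 hours at 37C.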
# Potency is read from the fitted curve at half-maximal effect.
row,SMILES,Potency
1,CC(=O)c1sc(N/N=C\c2ccc(C)cc2)nc1C,2000 nM (active)
2,CC1CCCC(C)N1C(=O)CSc1nnnn1C1CCCC1 (stereo not drawn),inactive
3,CC(C)n1ncc2c(C(=O)Nc3ccc(CC#N)cc3)cc(C3CC3)nc21,inactive
4,CC1(C)O[C@@H]2[C@H](O1)[C@@H](CO)O[C@H]2n1c(N2CCCCC2)nc2c(N)ncnc21,inactive
5,O=C(Nc1ccccc1F)c1ccc(S(=O)(=O)N2CCCCCC2)cc1,inactive
6,Cc1ccc(C(=O)NNC2=Nc3cc([N+](=O)[O-])ccc3OC2)cc1,inactive
7,CCOCCCn1c(SCC(=O)Nc2cc(OC)ccc2OC)nc2ccccc2c1=O,inactive
8,CCOc1ccc(NC(=S)N2CCC(NC(=O)c3ccccc3)CC2)cc1,inactive
9,Cn1c(-c2ccc(C(F)(F)F)cc2)cc2onc(-c3ccccc3)c2c1=O,447 nM (active)
10,COc1ccc(C(=O)Nc2ccccc2C(=O)N/N=C/c2ccc(O)c(OC)c2)cc1,inactive
11,COc1cccc(/C=C2\C=C(c3ccc(C)cc3)OC2=O)c1OC(C)=O,inactive
12,COc1ccc(OCCCC(=O)Nc2cccc(S(=O)(=O)N3CCCCCC3)c2)cc1,inactive
13,O=C(Nc1cccc(F)c1)NC1CCCc2ccccc21 (stereo not drawn),inactive
14,O=C(Nc1cccc(Cl)c1)OCc1ccccn1,3980 nM (active)
15,CCOc1ccc(N2C(=O)CSC2=NC#N)cc1,inactive
16,C/C=C(/C)C(=O)O[C@@H]1c2cc3c(c4c2[C@@]2(CO4)C(=O)C(OC)=C(OC)C=C2C[C@@H](C)[C@H]1C)OCO3,inactive
17,COc1ccc(-c2nc3n(c2Br)CCC3)cc1,2510 nM (active)
18,O=C(OCC(=O)N1CCCCCC1)c1cnc(Cl)c(Cl)c1,inactive
19,COc1ccc(C(=O)NCCSc2ccccc2C)cc1,794 nM (active)
20,Cc1cccc(C)c1NC(=O)CN(C)C(=O)CCC(=O)c1ccccc1,inactive
21,COc1cc(OC)cc(C(=O)NNC(=O)CCOc2ccccc2OC)c1,inactive
22,Cc1ccc(C(=O)NCC(c2cccs2)N(C)C)cc1S(=O)(=O)N1CCOCC1 (stereo not drawn),inactive
23,COC(=O)c1ccc(/C=N\n2c(C)nnc2C)cc1,inactive
24,Cc1cccc(-c2nc(Nc3ccc(O)cc3)c3ccccc3n2)c1,inactive

row,SMILES,Potency
1,CCOC(=O)CN(C(=O)CN1CCOCC1)c1ccc(Br)cc1,inactive
2,O=S(=O)(c1ccc(SCc2ccccc2)nc1)N1CCCCCC1,inactive
3,COc1cc(NC(=O)c2ccc3c(c2)OCO3)ccc1NC(=O)c1cccs1,inactive
4,O=C(O[C@@H]1[C@H](Cc2ccccc2)NS(=O)(=O)[C@H]2C[C@@H]3C=C[C@]12O3)c1ccccc1Br,inactive
5,Cc1ccc(C(=O)OCC(=O)Nc2ccc(Cl)cn2)cc1S(=O)(=O)N1CCOCC1,inactive
6,COc1ccc(C)cc1NC(=O)c1cc(-c2ccccc2)nc2c1cnn2C(C)C,inactive
7,O=C(O)c1ccc(N/N=C/c2cn(-c3ccccc3)nc2-c2cccs2)cc1,447 nM (active)
8,O=C(COC(=O)c1ccc(O)cc1O)NNC(=O)c1cccs1,inactive
9,O=C1C=C(c2cccc(Cl)c2O)C[C@@H](c2ccc(F)cc2)C1,inactive
10,CCC1(C)NC(=O)N(CC(=O)N2CCN(c3cccc(Cl)c3)CC2)C1=O (stereo not drawn),inactive
11,COc1ccccc1/C=C1\SC(=O)N(CCC(=O)N(C)C2CCS(=O)(=O)C2)C1=O (stereo not drawn),inactive
12,COc1ccccc1-c1nnc(SCC(=O)N2CC(C)CC(C)C2)o1 (stereo not drawn),inactive
13,C=CCNc1nc(N)c(C(=C(C#N)C#N)c2ccccc2)s1,inactive
14,CN(Cc1ccccc1)C(=O)CCc1ccccc1,inactive
15,Cc1nnc(SCc2nc3ccccc3nc2C)s1,inactive
16,Cc1nc2ccccc2cc1C(=O)N/N=C/c1ccc([N+](=O)[O-])cc1,inactive
17,CCc1noc(C)c1C(=O)Nc1nc2ccc(OC)cc2s1,inactive
18,O=C(Nc1cccc(F)c1)NC1CCCCCCC1,3550 nM (active)
19,COc1ccc(C2(C)ON(c3ccccc3C(F)(F)F)C2=O)cc1 (stereo not drawn),inactive
20,O=C(Nc1ccc(C2CC2(Cl)Cl)cc1)c1cccc([N+](=O)[O-])c1 (stereo not drawn),3980 nM (active)
21,Cc1cc(C(=O)COC(=O)CNC(=O)c2ccc(F)cc2)c(C)n1Cc1ccco1,3160 nM (active)
22,CN(Cc1ccc(F)cc1)C(=O)COc1ccc2ccccc2c1,inactive
23,CC(=O)c1c(C)[nH]c(C(=O)OCC(=O)Nc2c(C)n(C)n(-c3ccccc3)c2=O)c1C,inactive
24,Cc1ccc(F)cc1NC(=O)c1ccc2c(c1)OCO2,inactive

row,SMILES,Potency
1,Cc1csc2nc(COC(=O)c3cccc(N(C)C)c3)cc(=O)n12,2820 nM (active)
2,c1ccc(CN2CCC(N=C3NN=C(c4ccc5c(c4)OCCO5)CS3)CC2)cc1,inactive
3,O=S(=O)(Nc1ccc(-n2cnnn2)cc1)c1ccc(Cl)cc1,inactive
4,CC1CCCCC12NC(=O)N(CC(=O)OCC(=O)NCc1ccc(F)cc1)C2=O (stereo not drawn),inactive
5,CSc1ccccc1-c1nnc(-c2ccc(Cl)cc2)o1,3980 nM (active)
6,CCCCn1nc(C(=O)Nc2cccc(C(=O)NC3CC3)c2)c2ccccc2c1=O,inactive
7,COc1ccc(/C=C(\C#N)C(=O)NCCCn2ccnc2)cc1,inactive
8,Cc1ccc(NC(=O)CCNC(=O)c2ccc([N+](=O)[O-])cc2)cc1S(=O)(=O)N1CCOCC1,inactive
9,CCCCOC(=O)c1[nH]c(C)c(C(=O)OC)c1C,2820 nM (active)
10,Cc1cccc2cc3c(N)c(C(=O)N4CCCc5ccccc54)sc3nc12,inactive
11,Cc1ccnc(NC(=O)CNC(=O)c2ccccc2)c1,inactive
12,CC(=O)Nc1ccc(/C=N/NC(=O)c2cccs2)cc1,1260 nM (active)
13,Nc1c(C(=O)NCc2ccccc2)sc2nc3c(cc12)C(=O)CCC3,inactive
14,c1ccc(-n2ncc3c(N4CCCC4)ncnc32)cc1,501 nM (active)
15,O=C1Cc2cc(S(=O)(=O)Nc3cccc(F)c3)ccc2N1,inactive
16,CC(=O)c1ccc2c(c1)OCCOCCOc1ccc(C(C)=O)cc1OCCOCCO2,inactive
17,O=C(NCCCN1CCOCC1)c1cc2c(s1)CCC2,inactive
18,COc1cc(/C=N/O)ccc1OCc1ccc([N+](=O)[O-])cc1,2000 nM (active)
19,O=C(CCNS(=O)(=O)c1ccc(Br)cc1)NCC1CCCO1 (stereo not drawn),inactive
20,COc1ccc(/C=N/Nc2nc(-c3ccc(C)cc3)c(C#N)c(=O)[nH]2)cc1,inactive
21,O=C(COC(=O)C1(c2ccc(F)cc2)CCCC1)N1CCNC1=O,inactive
22,O=C(Nc1cccc(S(=O)(=O)N2CCCCC2)c1)c1ccc2c(c1)OCO2,inactive
23,O=C(NNC(=O)c1cccc(S(=O)(=O)Nc2ccc(Cl)cc2)c1)c1ccc(=O)[nH]c1,inactive
24,O=C(COC(=O)c1ccccc1)c1ccc2c(c1)OCCO2,631 nM (active)

row,SMILES,Potency
1,Cc1nonc1C1CCCN1C(=O)c1cc(COc2cccc(C(F)(F)F)c2)on1 (stereo not drawn),inactive
2,O=C(c1cnn2ccccc12)N1CCc2ccccc21,1780 nM (active)
3,Cc1cc(N)n2nc(-c3ccc(C(C)(C)C)cc3)cc2n1,2510 nM (active)
4,Cc1ccccc1-c1cc(C(=O)NCC2CC2)n(CC2CC(c3cccnc3)=NO2)n1 (stereo not drawn),inactive
5,Cc1ccc(S(=O)(=O)Nc2nc(C)cc(N/N=C/c3ccc(O)cc3)n2)cc1,inactive
6,COc1ccc(-c2n[nH]c(C)c2-c2ccccc2OC)c(O)c1,inactive
7,Cc1ccc(C)c(NC(=O)CCC(=O)NNC(=O)c2cccs2)c1,inactive
8,CCC1CCC2(CC1)NC(=O)N(CC(=O)Nc1ccc(OC)cc1)C2=O (stereo not drawn),inactive
9,O=C(CSc1n[nH]c(-c2cccs2)n1)N1CCCCC1,inactive
10,O=C(Nc1ccc(Br)cn1)c1ccc([N+](=O)[O-])o1,inactive
11,COc1ccc(OCc2n[nH]c(=S)n2N)cc1,inactive
12,CCc1ccc(C(=O)N2CCN(S(=O)(=O)c3sc(C(=O)O)c(C)c3C(=O)O)CC2)cc1,inactive
13,Cc1cccc(CSc2nnc(NC(=O)CSc3nnc(C)s3)s2)c1,inactive
14,Cc1cccnc1CC(C)NC(=O)c1cc(COc2cncc(Cl)c2)on1 (stereo not drawn),inactive
15,COc1ccc(OCc2ccc(-c3nc4ccccc4c(=O)n3N)o2)cc1,1260 nM (active)
16,Cc1ccn(-c2cccc(-n3ccc(C)n3)n2)n1,2820 nM (active)
17,O=C(O)/C(=C/c1cccnc1)NC(=O)c1ccccc1,inactive
18,COc1ccccc1N1CC(C(=O)NCCN2C(=O)S/C(=C\c3cccnc3)C2=O)CC1=O (stereo not drawn),inactive
19,COc1ccc(NC(=O)CSc2nnc(C3CC3)n2C)cc1S(=O)(=O)N1CCCCC1,inactive
20,O=C(CSc1nnc(CN2CCCC2)n1-c1ccc(F)cc1)c1ccc2c(c1)OCO2,inactive
21,Brc1ccc(-c2csc(N/N=C/c3cccnc3)n2)cc1,inactive
22,CC1CCN(C(=O)/C(=C\c2ccccc2F)NC(=O)c2ccccc2)CC1,inactive
23,CCOCC(=O)NCc1ccc2c(c1)cc(C)n2C,inactive
24,COC(=O)[C@@H]1CCCN1C(=O)c1cc(COc2cccc3cccnc23)on1,inactive

row,SMILES,Potency
1,CC(=O)c1cccc(S(=O)(=O)N2CCC(n3nnc4cc(F)ccc43)CC2)c1,inactive
2,CCN(CC)S(=O)(=O)c1cc(C(=O)Nc2ccccn2)ccc1C,1780 nM (active)
3,CCOC(=O)CSc1nnc(-c2ccc([N+](=O)[O-])cc2)o1,inactive
4,O=C(CNC(=O)c1cc2c(s1)CCC2)Nc1ccccc1Br,inactive
5,CC(=O)c1ccc(N2CCN(C(=O)CCc3ccccc3)CC2)cc1,inactive
6,O=C(Cc1cccs1)Nc1ccc([N+](=O)[O-])cc1,inactive
7,CCCc1nc2ccccc2c(=O)n1/N=C/c1ccc(O)c(O)c1,inactive
8,COc1ccc(C(=O)OCC(=O)c2cc(C)n(CC3CCCO3)c2C)cc1[N+](=O)[O-] (stereo not drawn),inactive
9,COc1ccccc1C(=O)Nc1ccc(C)c(S(=O)(=O)N2CCCCC2)c1,inactive
10,CN(C)CCn1c(=S)[nH]c2ccc(Cl)cc2c1=O,inactive
11,COc1ccccc1OCCNC(=O)CCNC(=O)c1ccccc1Cl,inactive
12,Brc1ccccc1/C=N/Nc1nc2ccccc2o1,2820 nM (active)
13,Cc1ccc(OCC(=O)Nc2ccc(-c3nnc(-c4ccco4)o3)cc2)cc1,2820 nM (active)
14,CSc1nc2ccc(NC(=O)c3c(F)cccc3F)cc2s1,3550 nM (active)
15,Cc1cnc(C(=O)OCC(=O)N2CCc3ccccc32)cn1,inactive
16,Cc1cnc(NC(=O)c2ccc(Cl)nc2)s1,2820 nM (active)
17,CCCN(CC1CC1)C(=S)NC(=O)c1ccccc1Br,inactive
18,COc1ccc(S(=O)(=O)N2CCC(C(=O)OCC(=O)c3ccccc3)CC2)cc1[N+](=O)[O-],inactive
19,O=C(c1ccc2nc(N3CCOCC3)sc2c1)N1CCN(c2ccc(Cl)cc2)CC1,inactive
20,CCCC(=O)N1CCN(c2nnc(-c3ccc(C)cc3)c3ccccc23)CC1,inactive
21,COc1ccc(-c2noc(COc3ccc(Cl)c(C)c3)n2)cc1,inactive
22,CCOC(=O)c1ccc(NC(=O)c2cccnc2)cc1,inactive

# — PubChem BioAssay AID485297 (National Center for Advancing Translational Sciences (NCATS), 2010)
